Bioassay records (PubChem BioAssay)
AHR activator: human AHR activation; P35869; AHR-responsive luciferase reporter cells, luminescence; activation, % at 5 µM; 320,000 compounds, 2.5% hits; AID 2796; in the data active = activation above about 47%
rCAG RNA binder: molecules binding r(CAG) RNA repeats | inhibition, % at 3 µM | 370,000 compounds, 1.3% hits | r(CAG) RNA repeat, TO-PRO-1 dye displacement fluorescence;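 active = inhibition above the plate cutoff, the mean of all test compounds on that plate plus 3 SD, cut at about 35% in these data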;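 also: higher means more dye released from RNA so lower well fluorescence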
KLK7 zymogen act: proKLK7 (human) activation, primary screen; P49862; purified proKLK7, EDANS-DABCYL substrate fluorescence; 100% is mature enzyme control, 0% vehicle; activation, % at 7 µM; 370,000 compounds, 0.9% hits; AID 652039;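 active = activation above the mean of all tested compounds plus 3 SD, computed per campaign excluding outliers beyond control limits, cut at about 13% in these data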
ADAM10 inh: inhibitors of human ADAM10; inhibition, % at 7 µM; recombinant ADAM10, EDANS/DABCYL FRET peptide cleavage, 3 h; AID 720582; O14672; 370,000 compounds, 0.62% hits;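 active = inhibition above a per-campaign cutoff equal to the mean of compounds falling between control-based bounds plus 3 SD, cut at about 20% in these data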
GRIN3A LBD mod: modulates the human NR3A ligand-binding domain | NR3A LBD differential scanning fluorimetry, Tm shift; 0% = protein alone, 100% = glycine-bound protein | Tm shift relative to glycine control, % at 25 µM | 340,000 compounds, 2.5% hits | AID 1259313;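 active = melting temperature shift of at least 10% of the positive control shift, at one fixed dose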
ADAM17 inh: ADAM17 inhibition, QFRET primary screen | P78536 | recombinant ADAM17, EDANS/DABCYL FRET peptide cleavage | inhibition, % at 6.95 µM | 370,000 compounds, 0.83% hits | AID 720648;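 active = inhibition above the mean of compounds lying between control limits plus 3 SD, set per campaign, cut at about 8.5% in these data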
Target sequence (P78536 215-824 limits assumed): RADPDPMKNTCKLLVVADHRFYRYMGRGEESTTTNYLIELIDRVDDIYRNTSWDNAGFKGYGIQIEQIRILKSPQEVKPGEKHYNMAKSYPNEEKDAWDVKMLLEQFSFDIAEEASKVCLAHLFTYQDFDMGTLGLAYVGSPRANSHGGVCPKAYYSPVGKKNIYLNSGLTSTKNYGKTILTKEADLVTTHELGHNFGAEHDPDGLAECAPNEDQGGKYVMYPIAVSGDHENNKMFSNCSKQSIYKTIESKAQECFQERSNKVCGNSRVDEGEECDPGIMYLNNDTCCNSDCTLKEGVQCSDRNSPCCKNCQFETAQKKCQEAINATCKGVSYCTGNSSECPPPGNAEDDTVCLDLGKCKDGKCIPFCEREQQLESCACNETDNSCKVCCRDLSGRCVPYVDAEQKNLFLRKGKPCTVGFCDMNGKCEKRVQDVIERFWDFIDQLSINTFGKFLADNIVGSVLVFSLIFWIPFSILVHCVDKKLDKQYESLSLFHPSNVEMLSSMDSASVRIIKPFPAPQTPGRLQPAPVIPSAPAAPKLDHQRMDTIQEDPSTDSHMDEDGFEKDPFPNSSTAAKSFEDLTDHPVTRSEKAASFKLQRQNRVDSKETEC
Of the large screens only hits and unclear results are named; the others gave an inactive call. This is a sample that favours compounds with a hit; in the whole collection about 7% have one here.

O=[N+]([O-])c1ccc(Nc2cccc(F)c2)nc1	GRIN3A LBD mod 25
COc1ccc(C(=O)N/N=C/c2cc3ccccc3[nH]c2=S)cc1	AHR activator 57.1
COc1ccc(Oc2c(-c3cccs3)cnn(-c3ccc(C)cc3)c2=O)cc1	none (no result: AHR activator, rCAG RNA binder, KLK7 zymogen act, GRIN3A LBD mod)
CC(C)c1onc(C(=O)N2CCN(C(c3ccccc3)c3ccccc3)CC2)c1[N+](=O)[O-]	none
COc1ccc(Nc2cc(C)nc3c(C)cccc23)cc1OC	AHR activator 68
O/N=C/c1cc(Br)cc(Br)c1OCc1ccccc1	AHR activator 63.7
COc1ccc(OC)c(/C=C/c2ccc3cccc(O)c3n2)c1	none (no result: GRIN3A LBD mod)
COc1ccc(/C=C2/SC(=O)N(CC(O)Cn3c4ccccc4c4ccccc43)C2=O)cc1 (configuration not stated)	GRIN3A LBD mod 12.8
CCCCNS(=O)(=O)CC1NCc2ccc(C)cc21 (configuration not stated)	none (no result: AHR activator, GRIN3A LBD mod)
COc1ccc(S[C@]2(C(=O)N3CCOCC3)CC(=O)N(c3ccc(Cl)cc3)[C@@H]2c2ccc(OC)cc2)cc1	none (no result: AHR activator, GRIN3A LBD mod)
COc1cc([N+](=O)[O-])cc(/C=N/NC(=O)c2ccc(NC(=O)c3ccc(C)cc3)cc2)c1O	GRIN3A LBD mod 21 (no result: AHR activator)
COc1ccc(-c2cc3cc(F)ccc3cn2)cc1	AHR activator 51
O=C(NCC(c1ccccc1)c1ccccc1)[C@H](Cc1ccccc1)NC1(C(=O)NC2CCCCC2)CCCC1	none (no result: AHR activator, rCAG RNA binder, KLK7 zymogen act, GRIN3A LBD mod)
CNC(=S)N/N=C/c1cn(CCOc2cccc(OC)c2)c2ccccc12	AHR activator 56.0
N#Cc1c(NC(=O)c2cnccn2)sc2c1CCCC2	AHR activator 69.3
COc1cc(/C=N/NC(=O)c2ccc(COc3cc(C)ccc3C(C)C)cc2)cc(OC)c1O	GRIN3A LBD mod 20.7
CCCC#Cc1ccc(CC[C@H]2O[C@H]3CC[C@H](CO)O[C@H]3C[C@H]2NC(=O)CN2CCOCC2)cc1	none (no result: AHR activator, GRIN3A LBD mod)
Cc1ccc(-c2nn(-c3ccccc3)cc2C2CC(c3cccs3)=NN2C(=O)CCC(=O)O)cc1 (configuration not stated)	none
CC(C)Oc1ccc(CCC(=O)NNC(=S)Nc2ccccc2)cc1	none
O=C1CC(CC(=O)N/N=C/c2ccccc2[N+](=O)[O-])=NN1	AHR activator 47.4
Cc1onc(-c2ccccc2Cl)c1C(=O)OCC(=O)N1CCC(C)CC1	none
CC(=O)c1ccc(NC(=O)c2ccc(NC(=O)CCS(=O)(=O)c3cccs3)cc2)cc1	GRIN3A LBD mod 20.5
O=C(Cc1ccccc1)Nc1ccc(C(=O)NCC2COc3ccccc3O2)cc1 (configuration not stated)	GRIN3A LBD mod 22
Cc1ccc(-c2cc(C(=O)NCc3ccccn3)c3ccccc3n2)cc1C	AHR activator 56
C/C(=N\NC(=O)c1csc(C)c1C)c1ccc(C)s1	GRIN3A LBD mod 15
COc1ccc(-c2ccc3c(n2)CCCN3S(=O)(=O)c2ccc(C#N)cc2)cc1	none (no result: AHR activator, GRIN3A LBD mod)
Cc1c(C(=O)Nc2ccc(S(=O)(=O)Nc3ncccn3)cc2)oc2ccccc12	none
Cc1ccc(C2CCC3(CCC(=O)N3CCO)CC2)cc1 (configuration not stated)	none (no result: AHR activator, GRIN3A LBD mod)
Cc1ccccc1C(=O)Nc1ccnn1C1CCN(C(=O)c2cnsn2)CC1	none
C/C(O)=c1/cnc2nc3ccccc3n2c1=O	none
Cc1ccc(C(=O)CCNc2ccc(F)c(Cl)c2)o1	none
CN(Cc1ccccc1Cl)C(=O)CN1C(=O)C2(OCCCO2)c2ccccc21	none (no result: AHR activator, GRIN3A LBD mod)
C[C@H](CO)N1C[C@H](C)[C@H](CN(C)Cc2ccccc2)Oc2ncc(Br)cc2C1=O	none (no result: AHR activator, GRIN3A LBD mod)
CCCCC(=O)Nc1cc(OCC)c(NC(=S)NC)cc1OCC	AHR activator 71.2
COc1cc(/C=C(\C#N)C(=O)NCC2CCCO2)ccc1OC(C)C (configuration not stated)	GRIN3A LBD mod 11.2
Cc1cc(NC(=O)CSCC(=O)N2CCN(c3cccc(C(F)(F)F)c3)CC2)no1	none
O=C(CN1CCN(Cc2ccccc2)CC1)Nc1cccc(C(F)(F)F)c1	none
O=C(Nc1cc2c(cc1Cl)-c1ccc([N+](=O)[O-])cc1C2=NO)C(F)(F)F	none (no result: AHR activator, rCAG RNA binder, KLK7 zymogen act, ADAM10 inh, ADAM17 inh)
Cc1nc(NC(=O)CSc2nnnn2Cc2ccccc2)sc1C	AHR activator 65
C[C@H](CO)N1C[C@H](C)[C@@H](CN(C)C(=O)Nc2cccc(F)c2)OCc2cn(nn2)CCCC1=O	none (no result: AHR activator, GRIN3A LBD mod)
Cc1ccc2c(c1)NC(=O)CC(c1ccccc1)=N2	none
COc1ccc(NC(=O)c2ccc(-c3ccc([N+](=O)[O-])cc3)o2)cc1OC	GRIN3A LBD mod 14
